Results filed as inconclusive are left out. Values without a mark were called inactive. Activity calls are given as the source filed them. Calls come from the whole dose curve; as a rule, active = well fitted cell-killing curve with a large enough effect in the repeat runs; inconclusive = weak or mixed curves, or effect the other way; inactive = flat fitted curve, though single readings scatter.
Experiment: cAMP Responsive Elements (CRE) small molecule antagonists, cell-based qHTS assay: qHTS cell viability counter screen (AID 2060913); note: nearly all actives have a fitted effect of over 40% in size
Settings: CRE-bla HEK293T viability, CellTiter-Glo luminescence, 5 h; series mostly up to 92.4 µM; viability change, negative = cytotoxic: at the top concentration
Outline: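 Viability of NKH477-stimulated (0.25 uM final) CRE-bla HEK293T cells is measured by CellTiter-Glo luminescence following 3 hrs compound exposure at 37 C.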
% is set by controls: 0 for no effect and ±100 for the full control effect; potency is the fitted concentration of half-maximal effect.

Structure (SMILES) | viability change, negative = cytotoxic | Potency
c1ccc2c(c1)ccc1c3ccccc3ccc21 | 7.2% [at 42.5 µM] | –
CC(C)(C)NC(=O)[C@@H]1C[C@@H]2CCCC[C@@H]2CN1C[C@@H](O)[C@H](Cc1ccccc1)NC(=O)[C@H](CC(N)=O)NC(=O)c1ccc2ccccc2n1 | – | 61.9 µM (active)
Cc1ccc2c(Cl)cc(Cl)c(O)c2n1 | 3.66% [at 42.5 µM] | –
CC[N+](CC)(CC)CCOc1ccc(/C=C/c2ccccc2)cc1 | -9.73% [at 42.5 µM] | –
O=P(O)(O)OCC(O)CO (stereo not given) | 3.94% [at 42.5 µM] | –
Nc1ccc(S(=O)(=O)Nc2ccccn2)cc1 | 2.17% [at 42.5 µM] | –
Clc1cc(Cl)c2c(c1)N=C1CCCCCN1C2 | -2.32% [at 42.5 µM] | –
CC(=O)[C@@]1(O)CC[C@H]2[C@@H]3CCC4=CC(=O)CC[C@]4(C)[C@H]3CC[C@@]21C | – | inactive
CC(C)(C)C1CCC(=O)CC1 | -3.94% | –
COc1cc(N)c(Cl)cc1C(=O)NC1CCN(CCCOc2ccc(F)cc2)CC1OC (stereo not given) | 1.27% [at 42.5 µM] | –
CC(C)(C)c1ccc(C(=O)CCCN2CCC(OC(c3ccccc3)c3ccccc3)CC2)cc1 | -12.1% [at 42.5 µM] | –
O=C1CCCC1 | -0.498% | –
CCCCC(CC)COP(=O)(O)OCC(CC)CCCC (stereo not given) | – | inactive
Cc1cc2nc3ccc(=[N+](C)C)cc-3sc2cc1N | -5.77% [at 42.5 µM] | –
O=C(CC(=O)c1ccccc1)c1ccccc1 | -0.675% | –
NC(=O)Cc1cccc2ccccc12 | 3.72% | –
O=S(=O)(O)c1ccccc1O | 8.12% | –
CCN(CC)CC1CCCCN1CC(=O)N1c2ccccc2C(=O)Nc2cccnc21 (stereo not given) | -0.432% [at 42.5 µM] | –
Oc1ccc(Cl)cc1Cc1cc(Cl)ccc1O | – | 50.8 µM (active)
CC(=O)OCCOC(C)=O | – | inactive

Structure (SMILES) | viability change, negative = cytotoxic | Potency
O=C(C(Cl)Cl)N1CCOC12CCCCC2 | 6.86% | –
CC=O | – | 63.9 µM (active)
ClCCOCCOCCCl | -4.71% | –
Brc1c(NC2=NCCN2)ccc2nccnc12 | 0.835% [at 42.5 µM] | –
CCN(CC)CCNC(=O)c1cc(Cl)c(N)cc1OC | 0.44% [at 42.5 µM] | –
O=C(C1CCCCC1)N1CC(=O)N2CCc3ccccc3C2C1 (stereo not given) | – | inactive
CC(=O)N(CC(O)CN(C(C)=O)c1c(I)c(C(=O)NCC(O)CO)c(I)c(C(=O)NCC(O)CO)c1I)c1c(I)c(C(=O)NCC(O)CO)c(I)c(C(=O)NCC(O)CO)c1I (stereo not given) | 3.4% [at 42.5 µM] | –
Cc1c(C(N)=O)cc([N+](=O)[O-])cc1[N+](=O)[O-] | – | inactive
CCCCCC/C=C\CCCCCCCC(=O)O | 0.644% | –
Brc1nc2ccccc2s1 | – | inactive
Cc1cccc(N(C)C)c1 | 3.33% | –
N#Cc1cc2ccccc2c2ccccc12 | -10.6% | –
CCC(=O)OCCOc1ccccc1 | -0.167% | –
C=CCNc1nc(NCC=C)nc(N2CCN(C(c3ccc(F)cc3)c3ccc(F)cc3)CC2)n1 | -15.4% [at 42.5 µM] | –
CC(C(=O)O)c1ccc(CC2CCCC2=O)cc1 (stereo not given) | -2.16% [at 42.5 µM] | –
CCC(CO)(CO)CO | 8.14% | –
CCCCCCCC(=O)OCC(COC(=O)CCCCCCC)OC(=O)CCCCCCC | – | inactive
CCCc1ccc(N)cc1 | 1.46% | –
CC(=O)CCc1ccc(OC(C)=O)cc1 | 0.994% | –
NNC(=O)OCc1ccccc1 | 0.638% | –

Source: PubChem BioAssay (Tox21)
